Usually inhibition stands for the change of the read-out against control, counted positive when it falls.

In assay [1] the target is Mitogen-activated protein kinase kinase kinase kinase 4 (Homo sapiens) (UniProt O95819). Particulars: at 1 µM.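 Further: reported figure is an averaged inhibition value.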
Assay [2] deals with Dual specificity mitogen-activated protein kinase kinase 1 (Homo sapiens) (UniProt Q02750). Particulars: at 0.1 µM.
Assay [3] shares this target. To be noted: at 1 µM.
The target of assay [4] is Misshapen-like kinase 1 (Homo sapiens) (UniProt Q8N4C8). Particulars: at 0.1 µM.
For assay [5] the target is unchanged. Particulars: at 1 µM.
Assay [6] addresses T1, Serine/threonine-protein kinase 4 (Homo sapiens) (UniProt Q13043).
T1 sequence (whole entry): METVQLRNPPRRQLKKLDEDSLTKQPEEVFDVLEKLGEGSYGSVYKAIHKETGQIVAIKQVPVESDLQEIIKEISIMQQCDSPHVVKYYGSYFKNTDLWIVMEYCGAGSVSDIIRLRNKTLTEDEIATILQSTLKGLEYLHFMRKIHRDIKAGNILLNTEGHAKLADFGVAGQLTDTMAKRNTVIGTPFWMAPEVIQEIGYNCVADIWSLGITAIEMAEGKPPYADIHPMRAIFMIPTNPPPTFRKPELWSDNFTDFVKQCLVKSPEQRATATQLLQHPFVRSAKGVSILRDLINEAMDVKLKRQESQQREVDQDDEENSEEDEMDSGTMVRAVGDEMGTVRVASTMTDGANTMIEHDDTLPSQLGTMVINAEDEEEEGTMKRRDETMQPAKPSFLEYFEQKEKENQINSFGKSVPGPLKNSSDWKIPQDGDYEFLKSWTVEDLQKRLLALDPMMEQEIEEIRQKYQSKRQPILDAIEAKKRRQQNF
To be noted: at 0.1 µM.

The target of assay [7] is T1, Serine/threonine-protein kinase 4 (Homo sapiens). Particulars: at 1 µM.
Assay [8] deals with T2, Serine/threonine-protein kinase 3 (Homo sapiens) (UniProt Q13188).
T2 sequence (whole entry): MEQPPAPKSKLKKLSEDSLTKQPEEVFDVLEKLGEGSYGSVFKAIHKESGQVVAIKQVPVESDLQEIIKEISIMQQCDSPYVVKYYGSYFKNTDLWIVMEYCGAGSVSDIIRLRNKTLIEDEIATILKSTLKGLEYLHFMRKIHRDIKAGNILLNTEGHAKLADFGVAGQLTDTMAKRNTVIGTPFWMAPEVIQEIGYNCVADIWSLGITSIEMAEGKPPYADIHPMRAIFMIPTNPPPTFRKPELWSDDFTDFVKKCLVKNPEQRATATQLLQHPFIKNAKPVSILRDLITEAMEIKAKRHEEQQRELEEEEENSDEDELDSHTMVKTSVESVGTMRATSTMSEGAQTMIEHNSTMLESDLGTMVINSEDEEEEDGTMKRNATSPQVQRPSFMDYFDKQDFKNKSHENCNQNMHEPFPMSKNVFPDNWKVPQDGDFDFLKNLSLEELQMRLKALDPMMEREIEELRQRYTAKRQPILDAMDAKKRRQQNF
To be noted: at 0.1 µM.

The target in assay [9] is T2, Serine/threonine-protein kinase 3 (Homo sapiens). To be noted: at 1 µM.
Assay [10] concerns the target Serine/threonine-protein kinase 26 (Homo sapiens) (UniProt Q9P289). To be noted: at 0.1 µM.
The target is the same in assay [11]. To be noted: at 1 µM.
In assay [12] the target is Serine/threonine-protein kinase PAK 1 (Homo sapiens) (UniProt Q13153). To be noted: at 0.1 µM.
The target is the same in assay [13]. Particulars: at 1 µM.
Assay [14] addresses Serine/threonine-protein kinase PAK 2 (Homo sapiens) (UniProt Q13177). Particulars: at 0.1 µM.
Assay [15] shares this target. To be noted: at 1 µM.
Assay [16] concerns the target Serine/threonine-protein kinase PAK 3 (Homo sapiens) (UniProt O75914). To be noted: at 0.1 µM.
The target is the same in assay [17]. Particulars: at 1 µM.
Assay [18] concerns the target Serine/threonine-protein kinase PAK 5 (Homo sapiens) (UniProt Q9P286). Particulars: at 0.1 µM.
For assay [19] the target is unchanged. Particulars: at 1 µM.
Assay [20] concerns the target Serine/threonine-protein kinase PAK 6 (Homo sapiens) (UniProt Q9NQU5). Particulars: at 0.1 µM.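 Further: mean PAK6 inhibition reported from the GSK PKIS screen.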

Sequence of Dual specificity mitogen-activated protein kinase kinase 1 (Homo sapiens) (Q02750 whole entry): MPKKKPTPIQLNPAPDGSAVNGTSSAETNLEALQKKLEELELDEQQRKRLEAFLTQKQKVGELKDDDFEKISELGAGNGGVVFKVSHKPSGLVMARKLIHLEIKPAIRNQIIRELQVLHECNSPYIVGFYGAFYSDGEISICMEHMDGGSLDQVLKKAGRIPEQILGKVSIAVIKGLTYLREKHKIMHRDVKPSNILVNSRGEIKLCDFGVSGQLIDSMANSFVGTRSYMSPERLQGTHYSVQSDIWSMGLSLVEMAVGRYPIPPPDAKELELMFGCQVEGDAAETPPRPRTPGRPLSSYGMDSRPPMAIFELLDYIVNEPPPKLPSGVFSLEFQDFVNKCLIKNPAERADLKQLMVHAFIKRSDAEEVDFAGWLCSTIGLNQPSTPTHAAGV
Sequence of Serine/threonine-protein kinase PAK 2 (Homo sapiens) (Q13177 whole entry): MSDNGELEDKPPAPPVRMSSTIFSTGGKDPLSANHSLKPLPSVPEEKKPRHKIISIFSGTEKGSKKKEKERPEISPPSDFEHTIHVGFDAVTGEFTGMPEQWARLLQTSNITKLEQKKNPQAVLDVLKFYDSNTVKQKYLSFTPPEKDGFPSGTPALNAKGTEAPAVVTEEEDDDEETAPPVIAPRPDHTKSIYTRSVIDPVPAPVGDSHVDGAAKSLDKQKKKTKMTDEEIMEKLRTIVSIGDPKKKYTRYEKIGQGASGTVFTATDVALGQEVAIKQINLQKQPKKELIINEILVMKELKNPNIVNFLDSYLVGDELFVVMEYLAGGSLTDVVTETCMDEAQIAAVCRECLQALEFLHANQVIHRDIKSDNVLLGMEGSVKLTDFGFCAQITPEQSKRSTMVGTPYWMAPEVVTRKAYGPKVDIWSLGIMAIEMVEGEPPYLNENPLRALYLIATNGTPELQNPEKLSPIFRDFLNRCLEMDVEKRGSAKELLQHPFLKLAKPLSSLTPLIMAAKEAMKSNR
Sequence of Serine/threonine-protein kinase PAK 6 (Homo sapiens) (Q9NQU5 whole entry, looked up): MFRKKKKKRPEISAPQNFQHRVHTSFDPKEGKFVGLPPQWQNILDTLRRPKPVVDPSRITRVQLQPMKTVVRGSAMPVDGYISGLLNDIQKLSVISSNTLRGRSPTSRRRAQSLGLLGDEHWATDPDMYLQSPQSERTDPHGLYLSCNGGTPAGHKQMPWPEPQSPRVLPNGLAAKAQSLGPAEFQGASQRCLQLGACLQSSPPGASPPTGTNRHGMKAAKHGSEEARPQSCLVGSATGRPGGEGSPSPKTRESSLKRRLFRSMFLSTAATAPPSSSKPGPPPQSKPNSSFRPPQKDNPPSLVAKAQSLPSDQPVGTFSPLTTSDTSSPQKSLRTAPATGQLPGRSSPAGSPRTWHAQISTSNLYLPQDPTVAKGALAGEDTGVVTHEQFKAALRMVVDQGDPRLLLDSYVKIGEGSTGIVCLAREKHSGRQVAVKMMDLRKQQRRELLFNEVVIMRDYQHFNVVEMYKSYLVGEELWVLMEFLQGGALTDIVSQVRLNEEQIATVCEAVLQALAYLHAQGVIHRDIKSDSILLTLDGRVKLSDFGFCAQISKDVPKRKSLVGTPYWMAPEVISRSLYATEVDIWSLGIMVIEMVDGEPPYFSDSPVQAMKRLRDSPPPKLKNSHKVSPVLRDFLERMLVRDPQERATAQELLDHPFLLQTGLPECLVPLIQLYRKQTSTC
Sequence of Misshapen-like kinase 1 (Homo sapiens) (Q8N4C8 whole entry, looked up): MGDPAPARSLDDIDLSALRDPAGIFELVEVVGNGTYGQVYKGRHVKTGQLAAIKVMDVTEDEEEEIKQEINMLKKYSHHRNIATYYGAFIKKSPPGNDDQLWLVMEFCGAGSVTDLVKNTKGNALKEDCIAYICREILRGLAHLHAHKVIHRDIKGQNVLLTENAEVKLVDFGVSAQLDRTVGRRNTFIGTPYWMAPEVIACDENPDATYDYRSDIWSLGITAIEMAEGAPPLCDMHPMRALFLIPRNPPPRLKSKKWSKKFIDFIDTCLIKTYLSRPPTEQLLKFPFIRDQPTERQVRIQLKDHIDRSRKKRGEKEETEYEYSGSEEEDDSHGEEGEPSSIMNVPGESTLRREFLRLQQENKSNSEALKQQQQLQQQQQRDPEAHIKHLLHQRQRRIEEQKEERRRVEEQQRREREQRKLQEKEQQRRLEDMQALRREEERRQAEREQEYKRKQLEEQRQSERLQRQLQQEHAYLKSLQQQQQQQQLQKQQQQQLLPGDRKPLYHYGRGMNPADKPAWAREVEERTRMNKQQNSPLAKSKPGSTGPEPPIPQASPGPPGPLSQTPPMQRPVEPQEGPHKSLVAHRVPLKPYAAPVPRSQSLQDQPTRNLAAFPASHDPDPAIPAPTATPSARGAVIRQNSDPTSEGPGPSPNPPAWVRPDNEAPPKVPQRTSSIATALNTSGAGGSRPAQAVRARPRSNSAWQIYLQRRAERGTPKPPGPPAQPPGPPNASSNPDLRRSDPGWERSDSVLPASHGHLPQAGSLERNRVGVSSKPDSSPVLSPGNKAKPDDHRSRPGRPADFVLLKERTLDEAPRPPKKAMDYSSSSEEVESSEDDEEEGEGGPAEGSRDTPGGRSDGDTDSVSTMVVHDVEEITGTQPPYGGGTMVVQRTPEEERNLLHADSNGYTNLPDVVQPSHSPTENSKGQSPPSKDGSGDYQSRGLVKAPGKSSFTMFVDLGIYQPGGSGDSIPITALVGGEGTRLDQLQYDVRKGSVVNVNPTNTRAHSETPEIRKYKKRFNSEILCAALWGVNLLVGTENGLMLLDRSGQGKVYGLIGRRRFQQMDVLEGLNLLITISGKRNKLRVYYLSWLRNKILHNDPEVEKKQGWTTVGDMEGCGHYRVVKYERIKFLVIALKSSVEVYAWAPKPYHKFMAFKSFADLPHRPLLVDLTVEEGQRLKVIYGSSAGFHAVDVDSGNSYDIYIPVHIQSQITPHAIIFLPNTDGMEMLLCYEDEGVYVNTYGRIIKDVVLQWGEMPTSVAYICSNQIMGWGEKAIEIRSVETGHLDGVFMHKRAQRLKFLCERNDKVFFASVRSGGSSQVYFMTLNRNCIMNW
Sequence of Serine/threonine-protein kinase 26 (Homo sapiens) (Q9P289 2-416 limits assumed): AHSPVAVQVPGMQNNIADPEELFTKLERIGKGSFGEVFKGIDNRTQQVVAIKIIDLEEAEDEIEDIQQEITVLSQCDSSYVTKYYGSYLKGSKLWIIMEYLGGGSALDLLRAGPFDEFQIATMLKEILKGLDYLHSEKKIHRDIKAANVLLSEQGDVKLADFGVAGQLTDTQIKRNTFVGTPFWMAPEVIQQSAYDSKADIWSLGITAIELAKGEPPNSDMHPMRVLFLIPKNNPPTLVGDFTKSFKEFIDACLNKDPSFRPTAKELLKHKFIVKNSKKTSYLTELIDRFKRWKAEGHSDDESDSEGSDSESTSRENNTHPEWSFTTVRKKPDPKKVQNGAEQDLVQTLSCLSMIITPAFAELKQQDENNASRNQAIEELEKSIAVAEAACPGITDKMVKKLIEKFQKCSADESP
Sequence of Serine/threonine-protein kinase PAK 5 (Homo sapiens) (Q9P286 whole entry, looked up): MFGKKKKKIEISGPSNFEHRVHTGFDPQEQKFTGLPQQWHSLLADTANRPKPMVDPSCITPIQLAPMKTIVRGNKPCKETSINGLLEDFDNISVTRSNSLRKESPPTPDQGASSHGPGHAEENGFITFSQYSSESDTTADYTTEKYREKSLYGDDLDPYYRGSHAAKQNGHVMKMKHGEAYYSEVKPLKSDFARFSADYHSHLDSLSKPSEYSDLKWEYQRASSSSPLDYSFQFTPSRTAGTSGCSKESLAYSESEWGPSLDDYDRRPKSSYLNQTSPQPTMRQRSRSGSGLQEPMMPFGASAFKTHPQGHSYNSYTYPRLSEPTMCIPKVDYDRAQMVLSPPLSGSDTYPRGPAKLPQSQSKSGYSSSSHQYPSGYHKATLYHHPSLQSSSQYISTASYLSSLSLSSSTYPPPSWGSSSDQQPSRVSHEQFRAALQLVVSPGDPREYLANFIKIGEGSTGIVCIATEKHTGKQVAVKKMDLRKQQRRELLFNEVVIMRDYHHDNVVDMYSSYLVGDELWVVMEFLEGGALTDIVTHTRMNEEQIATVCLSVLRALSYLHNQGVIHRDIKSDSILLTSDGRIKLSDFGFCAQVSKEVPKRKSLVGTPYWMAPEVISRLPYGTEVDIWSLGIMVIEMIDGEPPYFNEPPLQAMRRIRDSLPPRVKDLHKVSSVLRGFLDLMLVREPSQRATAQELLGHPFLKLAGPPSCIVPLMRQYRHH
Sequence of Serine/threonine-protein kinase PAK 3 (Homo sapiens) (O75914 whole entry, looked up): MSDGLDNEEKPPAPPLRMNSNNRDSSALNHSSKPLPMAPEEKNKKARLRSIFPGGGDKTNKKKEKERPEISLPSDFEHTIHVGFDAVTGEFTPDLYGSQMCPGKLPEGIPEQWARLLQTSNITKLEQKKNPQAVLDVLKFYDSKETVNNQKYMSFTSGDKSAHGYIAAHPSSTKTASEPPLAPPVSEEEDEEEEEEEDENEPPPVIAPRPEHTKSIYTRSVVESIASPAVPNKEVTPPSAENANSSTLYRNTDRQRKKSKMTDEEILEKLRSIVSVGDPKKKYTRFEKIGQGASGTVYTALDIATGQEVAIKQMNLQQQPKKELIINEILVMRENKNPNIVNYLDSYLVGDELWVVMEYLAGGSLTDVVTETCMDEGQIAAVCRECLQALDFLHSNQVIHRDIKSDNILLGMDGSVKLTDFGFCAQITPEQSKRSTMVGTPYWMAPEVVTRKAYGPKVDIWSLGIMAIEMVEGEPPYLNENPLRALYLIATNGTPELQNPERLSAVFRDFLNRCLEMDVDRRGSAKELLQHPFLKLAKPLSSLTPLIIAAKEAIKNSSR

For the compound `Fc1ccc(-c2ncn(C3CCNCC3)c2-c2ccnc(Oc3ccccc3)n2)cc1`, the inhibition in [1] is 6.15%; in assay [2], 1.34%; in assay [3], 3.93%; in assay [4], 2.7%; in assay [5], 6.65%; in [6] it was 0.94%. The inhibition in assay [7] was 1.85%; in assay [8], 1.01%; in [9], 2.48%; in [10] it was -0.85%; in assay [11] it was 0.32%; in [12], 3.79%. In addition, the inhibition was 1.88% in assay [13]; 0.54% in assay [14]; 1.48% in [15]; 1.85% in assay [16]; 3.31% in [17]; 2.66% in assay [18]. For the same compound, the inhibition in assay [19] is 2.03%; in assay [20], -8.85%.
As for `CCn1c(-c2nonc2N)nc2c(C#CC(C)(C)O)ncc(OC[C@@H]3CCCN3)c21`, the inhibition came to 2.54% in [1]; 1.6% in [2]; 0.19% in assay [3]; 0.63% in [4]; 0.93% in [5]; 0.46% in [6]. For the same compound, the inhibition was 2.14% in assay [7]; 0.87% in assay [8]; 2.41% in assay [9]; 0.78% in assay [10]; -0.64% in [11]; -0.64% in [12]. Besides, the inhibition is 7.58% in assay [13]; 1.99% in assay [14]; 16.6% in assay [15]; 0.61% in assay [16]; 4.06% in assay [17]; 12.6% in assay [18]. Moreover, the inhibition worked out at 49.8% in assay [19] and 19.1% in assay [20].
In the case of `NS(=O)(=O)c1ccc(N/C=C2\C(=O)Nc3ccc4ncsc4c32)cc1`, the inhibition came to 76.9% in [1]; 8.75% in assay [2]; 42.9% in assay [3]; 45.2% in [4]; 76.9% in assay [5]; 70.2% in [6]. Further, the inhibition in assay [7] stood at 75.2%; in [8] it was 65.1%; in [9], 73.7%; in [10], 42.6%; in assay [11] it was 74.5%; in assay [12], 4.98%. The inhibition is 7.33% in assay [13]; 1.87% in assay [14]; 2.66% in assay [15]; 5.48% in [16]; 5.62% in assay [17]; 2.66% in assay [18]. Also, the inhibition in assay [19] is 4.51%; in assay [20] it was -9.73%.
For `Nc1nonc1-c1nc2cnccc2n1C1CCCCC1`, the inhibition in assay [1] was 46.2%; in [2] it was 0.13%; in assay [3], 7.67%; in assay [4] it was 2.02%; in assay [5] it was 31.4%; in assay [6], 0.54%. The inhibition in [7] is 18.5%; in assay [8] it was -0.2%; in assay [9], 13.8%; in [10], 0.77%; in [11], 3.95%; in [12], -0.52%. The inhibition in assay [13] is -1.25%; in assay [14], -2.06%; in assay [15], -1.54%; in assay [16], -3.57%; in [17], -2.19%; in assay [18], -7.66%. Further, the results for the inhibition in assay [19] and in assay [20] were -4.63% and -0.28%, respectively.
With `NS(=O)(=O)c1ccc(-c2ccc3c(NC(=O)C4CC4)n[nH]c3c2)cc1`, the inhibition in assay [1] came out at 5.23%; in assay [2], 1.7%; in assay [3], 2%; in [4], 3.12%; in [5], 4.48%; in [6], 3.07%. The inhibition is 5.91% in [7]; 4.35% in assay [8]; 5.17% in assay [9]; 0.02% in [10]; -2.58% in [11]; 6.54% in [12]. Besides, the inhibition was found to be 2.13% in assay [13]; 1.52% in assay [14]; 2.07% in assay [15]; 2.48% in [16]; 4.17% in [17]; 1.07% in [18]. In addition, the inhibition in [19] amounted to 2.99%; in [20], 7.47%.
For `COc1cc2c(cc1Nc1nc(Nc3ccsc3C(N)=O)c3cc[nH]c3n1)N(C(=O)CN(C)C)CCC2`, the inhibition is 14.9% in assay [1]; -3.96% in assay [2]; -5.54% in assay [3]; 13.3% in assay [4]; 17% in assay [5]; 1.72% in assay [6]. For the same compound, the inhibition in assay [7] was 8.27%; in assay [10], 1.14%; in [11] it was 0.17%; in assay [12] it was -0.61%; in assay [13], 0.73%; in assay [14], 1.88%. Moreover, the inhibition is 2.11% in [15]; 3.92% in [16]; 7.24% in assay [17]; -1% in assay [18]; -3.49% in [19]; 4.98% in assay [20].
On to `NC(=O)c1sc(-n2cnc3cc(C(F)(F)F)ccc32)cc1OCc1ccccc1Br`, for which the inhibition in [1] was determined as 12.4%; in assay [2], 2.56%; in [3], 1.52%; in assay [4], 4.93%; in assay [5], 11.4%; in [6] it was 1.82%. The inhibition in assay [7] came to 2.83%; in [8] it was 1.31%; in assay [9], 2.28%; in assay [10], 1.54%; in [11], 3.19%; in assay [12] it was 1.15%. The inhibition in assay [13] is 2.03%; in assay [14], -0.71%; in [15], -1.57%; in assay [16], 1.59%; in assay [17], 0.61%; in assay [18], 1.54%. Moreover, the inhibition stood at 0.39% in assay [19] and 3.56% in assay [20].
